Assay [1] can be described thus: liver-stage malaria parasite growth inhibition, primary screen, cell-based, HepG2, luciferase luminescence, HepG2 viability (AID 624349; in the data active means parasite load remaining mostly below about 12%, no sharp cut-off; inactive means mostly above about 10%;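 further: 100% = mean of DMSO negative control wells on the same plate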). The note with it: P. berghei liver stage in HepG2, luciferase luminescence, concentration not given here; parasite load remaining: stronger effect = lower value; viability: measured here: HepG2 viability without parasites.
Assay [2] can be described thus: sensitizers of A549 cells to miR-34 induction, primary screen, imaging, A549 dox-inducible miR-34, nuclei and caspase counts (AID 1347080). The note with it: A549 miR-34 inducible, Hoechst nuclei count, 48 h.
A short description of assay [3]: survival rescue of mitochondrial mutant cells in low glucose, primary screen, MELAS cybrids, Rieske KO mouse fibroblasts, CellTiter-Glo (AID 1508586;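 active means mean z-score across replicates of 1.96 or higher in either the MELAS or the Rieske mutant cell line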;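 further: z relative to plate mean and SD of compound and empty wells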). In general terms: ATP-based viability assays read luminescence as a measure of living cells.
A short description of assay [4]: hESC survival regulators, cell-based (AID 493140; call rule not given here;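 further: cells exposed to compounds for four days before counting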). The note with it: human embryonic stem cell survival screen; stronger effect = higher value.
Where [5] appears, read: stronger effect = lower value, cell number ratio, induced over uninduced.
[6] abbreviates: measured here: relative caspase fold change +Dox/-Dox.
Where [7] appears, read: measured here: total cells with miR-34 induction, stronger effect = lower value.
The mark [8] stands for this setting: measured here: total cells without miR-34 induction.
The mark [9] stands for this setting: MELAS cybrid survival, CellTiter-Glo 48 h, stronger effect = higher value.
[10] abbreviates: Rieske KO mouse fibroblast survival, CellTiter-Glo 72 h.

Structures are written as SMILES. “And” between values parts separate entries of the source, which are not always exact repeats. Equal entries are not always repeated. The source made the active and inactive calls.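 How the source made its calls, unless noted: active means compounds whose cell count with miR-34 switched on is under 0.7 times the count with it off; inactive means the rest.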

A word on the viability: it is a read-out of living cells in per cent, often relative to untreated cells.

For the compound `CN[C@@H]1C(O[C@H]2O[C@H](CO)[C@@H](N)[C@H](O)[C@H]2O)O[C@H]2C[C@@H](N)[C@@H](O[C@H]3[C@H](O)[C@@H](O)[C@H](N)C[C@@H]3N)OC2[C@@H]1O` (stereo partly specified), in assay [1], the parasite load remaining was 95.7% (inactive). Further, in assay [1], the viability worked out at 72.5%. In addition, the fold change was 1.02 (inactive) in assay [2] (setting [5]) and 0.823 in assay [2] (setting [6]). Besides, the cell count is 9080 in assay [2] (setting [7]) and 8920 in assay [2] (setting [8]). Further, the results for the z-score in assay [3] (setting [9]) and in assay [3] (setting [10]) were 0.718 (inactive) and -0.268, respectively.
As for `OCCN1CCN(CC/C=C2/c3ccccc3Sc3ccc(Cl)cc32)CC1`, the survival in assay [4] was 0.583 (inactive). Further, the parasite load remaining in assay [1] was 65.1% (inactive). Further, in assay [1], the viability turned out to be 62.7%. In addition, the fold change was 0.885 (inactive) in assay [2] (setting [5]) and 0.539 in assay [2] (setting [6]). For the same compound, the cell count in assay [2] (setting [7]) is 7300; in assay [2] (setting [8]) it was 8250. Further, the results for the z-score in assay [3] (setting [9]) and in assay [3] (setting [10]) were 0.382 (inactive) and -0.231, respectively.
Take `Nc1ncn(C2O[C@H](CO)[C@@H](O)[C@H]2O)c(=O)n1` (stereo partly specified): the parasite load remaining in assay [1] is 151% (inactive). Moreover, the viability in assay [1] was 108%. Moreover, the values for the fold change in assay [2] (setting [5]) and in assay [2] (setting [6]) were 0.664 (active) and 1.38, respectively. In addition, the cell count is 2060 in assay [2] (setting [7]) and 3100 in assay [2] (setting [8]). Moreover, the figures for the z-score in assay [3] (setting [9]) and in assay [3] (setting [10]) were -0.101 (inactive) and 0.0147, respectively.
Take `C=CCN1CCCC1CNC(=O)c1cc2[nH]nnc2cc1OC` (stereo unspecified): the parasite load remaining in assay [1] was 92.8% (inactive). In addition, the viability in assay [1] was 100%. Besides, the fold change in assay [2] (setting [5]) was 0.836 (inactive) and 0.882 (inactive); in assay [2] (setting [6]) it was 1.28 and 0.705. The cell count in assay [2] (setting [7]) is 8730 and 8290; in assay [2] (setting [8]), 10400 and 9410. The z-score in assay [3] (setting [9]) is -0.272 (inactive) and -0.0484 (inactive); in assay [3] (setting [10]), -0.199 and -0.148.
Regarding `CCOC1O[C@H]([C@@H](COCc2ccccc2)OCc2ccccc2)[C@H](OCc2ccccc2)[C@H]1O` (stereo partly specified), the parasite load remaining in assay [1] is 66.9% (inactive). Further, the viability in assay [1] was determined as 70.5%. In addition, the figures for the fold change in assay [2] (setting [5]) and in assay [2] (setting [6]) were 0.904 (inactive) and 0.887, respectively. Also, the cell count is 8110 in assay [2] (setting [7]) and 8970 in assay [2] (setting [8]). The z-score in assay [3] (setting [9]) was -0.366 (inactive); in assay [3] (setting [10]) it was 0.506.
With `CN(C)C/C=C(\c1ccc(Br)cc1)c1cccnc1`, the parasite load remaining in assay [1] was 45.2% (inactive). For the same compound, the viability in assay [1] is 47.6%. Besides, the values for the fold change in assay [2] (setting [5]) and in assay [2] (setting [6]) were 0.924 (inactive) and 0.86, respectively. The cell count in assay [2] (setting [7]) came to 8480; in assay [2] (setting [8]), 9180. Besides, the z-score in assay [3] (setting [9]) was 0.27 (inactive); in assay [3] (setting [10]), 0.193.
As to `Cc1cc(C=Cc2ccc3cc(N(C)C)ccc3[n+]2C)c(C)n1-c1ccccc1`, in assay [4], the survival is 2.17 (inactive). Also, the parasite load remaining in assay [1] was 0.11% (inactive). Further, the viability in assay [1] amounted to 48.8%. The figures for the fold change in assay [2] (setting [5]) and in assay [2] (setting [6]) were 1.3 (inactive) and 1.04, respectively. In addition, the figures for the cell count in assay [2] (setting [7]) and in assay [2] (setting [8]) were 2390 and 1840, respectively. Further, the z-score was 0.882 (inactive) in assay [3] (setting [9]) and 0.984 in assay [3] (setting [10]).
With `CNC(=O)c1c(I)c(C(=O)NCC(=O)Nc2c(I)c(C(=O)O)c(I)c(C(=O)NCCO)c2I)c(I)c(N(C)C(C)=O)c1I`, in assay [4], the survival was 10.4 (inactive). For the same compound, the parasite load remaining in assay [1] was 91.6% (inactive). Besides, in assay [1], the viability stood at 71.7%. Moreover, the results for the fold change in assay [2] (setting [5]) and in assay [2] (setting [6]) were 0.94 (inactive) and 0.7, respectively. In addition, the figures for the cell count in assay [2] (setting [7]) and in assay [2] (setting [8]) were 9020 and 9600, respectively. The z-score in assay [3] (setting [9]) is -0.247 (inactive); in assay [3] (setting [10]) it was 0.501.
Regarding `CC(C)(C)NC[C@@H](O)COc1cccc2c1CCCC2=O`, the survival in assay [4] was 6.25 (inactive). In assay [1], the parasite load remaining was 94.5% (inactive). In addition, the viability in assay [1] is 97%. The figures for the fold change in assay [2] (setting [5]) and in assay [2] (setting [6]) were 0.911 (inactive) and 1.14, respectively. The cell count worked out at 9750 in assay [2] (setting [7]) and 10700 in assay [2] (setting [8]). The values for the z-score in assay [3] (setting [9]) and in assay [3] (setting [10]) were 0.547 (inactive) and 0.0254, respectively.

For the origin of these results see PubChem BioAssay.
